PubChem BioAssay AID1159580 (chemical genetic matrix, 2015)
Hit rate of the full screen: of about 5,500 compounds, about 2,000 (36%) were called active. Roughly 18% stayed inconclusive and do not appear here. No stated cut-off is given here; in the data, active means normalized growth mostly below about 0.91 (no sharp cut-off); inconclusive means no clear call, values can overlap the other calls; inactive means mostly above about 0.92. This is one part of the list.

Experiment: chemical genetic growth profiling, strain panel (AID 1159580);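 further: tested at 20 µM; growth read once vehicle control cultures reached saturation at 30 °C; 1 = growth at the plate median or of vehicle wells; lower values mean less growth of the strain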
Settings: growth OD

Measured: normalized growth

C[C@]12CCC(=O)C=C1CCC1C2CC[C@@]2(C)C1CC[C@@H]2O (some centres not stated)
inactive: S. cerevisiae deletion strains, locus YJR075W, strain HOC1, hits give low values 0.996 | S. cerevisiae deletion strains, locus YKL009W, strain mrt4, hits give low values 0.957 | S. cerevisiae deletion strains, locus YKL068W, hits give low values 1.03 | S. cerevisiae deletion strains, locus YKL085W, strain MDH1 (second series), hits give low values 1.01 | S. cerevisiae deletion strains, locus YKL085W, strain MDH1, hits give low values 1.01 | S. cerevisiae deletion strains, locus YKL160W, strain elf1, hits give low values 0.994 | S. cerevisiae deletion strains, locus YKL190W, strain CNB1, hits give low values 1.03 | S. cerevisiae deletion strains, locus YKR001C, strain vps1, hits give low values 1.03 | S. cerevisiae deletion strains, locus YKR026C, strain gcn3, hits give low values 1 | S. cerevisiae deletion strains, locus YKR091W, strain srl3, hits give low values 0.991 | S. cerevisiae deletion strains, locus YLL001W, strain dnm1, hits give low values 1 | S. cerevisiae deletion strains, locus YLL026W, hits give low values 0.992 | S. cerevisiae deletion strains, locus YLL041C, strain sdh2, hits give low values 0.99 | S. cerevisiae deletion strains, locus YLR027C, strain aat2, hits give low values 1 | S. cerevisiae deletion strains, locus YLR039C, strain RIC1, hits give low values 1.17 | S. cerevisiae deletion strains, locus YLR058C, strain SHM2, hits give low values 1.02 | S. cerevisiae deletion strains, locus YLR102C, strain apc9, hits give low values 1.03 | S. cerevisiae deletion strains, locus YLR113W, strain HOG1, hits give low values 0.99 | S. cerevisiae deletion strains, locus YLR221C, strain rsa3, hits give low values 0.988 | S. cerevisiae deletion strains, locus YLR258W, strain gsy2, hits give low values 0.993 | S. cerevisiae deletion strains, locus YLR262C, strain YPT6 (second series), hits give low values 0.98 | S. cerevisiae deletion strains, locus YLR262C, strain YPT6, hits give low values 1.18 | S. cerevisiae deletion strains, locus YLR268W, strain sec22, hits give low values 1.01 | S. cerevisiae deletion strains, locus YLR320W, strain mms22, hits give low values 0.946 | S. cerevisiae deletion strains, locus YLR330W, strain CHS5, hits give low values 1.02 | S. cerevisiae deletion strains, locus YLR342W, strain FKS1 (second series), hits give low values 0.983 | S. cerevisiae deletion strains, locus YLR342W, strain FKS1, hits give low values 0.985 | S. cerevisiae deletion strains, locus YLR357W, strain rsc2, hits give low values 1.02 | S. cerevisiae deletion strains, locus YLR370C, strain arc18, hits give low values 0.988 | S. cerevisiae deletion strains, locus YLR371W, strain rom2, hits give low values 1.02 | S. cerevisiae deletion strains, locus YLR384C, strain iki3, hits give low values 1 | S. cerevisiae deletion strains, locus YLR418C, strain cdc73, hits give low values 1.02 | S. cerevisiae deletion strains, locus YML016C, strain PPZ1, hits give low values 1.02 | S. cerevisiae deletion strains, locus YML032C, strain rad52, hits give low values 1.02 | S. cerevisiae deletion strains, locus YML120C, strain ndi1, hits give low values 0.981 | S. cerevisiae deletion strains, locus YML124C, strain tub3, hits give low values 1.03 | S. cerevisiae deletion strains, locus YMR058W, strain fet3, hits give low values 0.993 | S. cerevisiae deletion strains, locus YMR078C, strain ctf18, hits give low values 1.03 | S. cerevisiae deletion strains, locus YMR125W, strain sto1, hits give low values 0.99 | S. cerevisiae deletion strains, locus YMR129W, hits give low values 0.993 | S. cerevisiae deletion strains, locus YMR205C, strain PFK2, hits give low values 0.936 | S. cerevisiae deletion strains, locus YMR223W, strain ubp8, hits give low values 1.01 | S. cerevisiae deletion strains, locus YMR231W, strain pep5, hits give low values 0.999 | S. cerevisiae deletion strains, locus YMR263W, strain SAP30, hits give low values 1.04 | S. cerevisiae deletion strains, locus YMR307W, strain GAS1, hits give low values 1.23 | S. cerevisiae deletion strains, locus YNL067W, strain RPL9B, hits give low values 0.993 | S. cerevisiae deletion strains, locus YNL071W, strain lat1, hits give low values 0.976 | S. cerevisiae deletion strains, locus YNL128W, strain TEP1, hits give low values 1.02 | S. cerevisiae deletion strains, locus YNL153C, strain GIM3, hits give low values 1.02 | S. cerevisiae deletion strains, locus YNL183C, strain NPR1, hits give low values 0.988 | S. cerevisiae deletion strains, locus YNL209W, strain ssb2, hits give low values 1.01 | S. cerevisiae deletion strains, locus YNL233W, strain BNI4, hits give low values 1.04 | S. cerevisiae deletion strains, locus YNL248C, strain rpa49, hits give low values 1 | S. cerevisiae deletion strains, locus YNL250W, strain rad50, hits give low values 1.05 | S. cerevisiae deletion strains, locus YNL271C, strain bni1, hits give low values 1.02 | S. cerevisiae deletion strains, locus YNL298W, strain CLA4, hits give low values 1 | S. cerevisiae deletion strains, locus YNL307C, strain MCK1, hits give low values 0.989 | S. cerevisiae deletion strains, locus YNL322C, strain KRE1 (second series), hits give low values 0.993 | S. cerevisiae deletion strains, locus YNL322C, strain KRE1, hits give low values 1.02 | S. cerevisiae deletion strains, locus YNR049C, strain mso1, hits give low values 0.982 | S. cerevisiae deletion strains, locus YNR052C, strain pop2, hits give low values 0.989 | S. cerevisiae deletion strains, locus YOL006C, strain TOP1, hits give low values 0.971 | S. cerevisiae deletion strains, locus YOL012C, strain htz1 1.89 | S. cerevisiae deletion strains, locus YOL147C, strain pex11, hits give low values 1.03 | S. cerevisiae deletion strains, locus YOR001W, strain rrp6, hits give low values 0.995 | S. cerevisiae deletion strains, locus YOR061W, strain CKA2, hits give low values 1.02 | S. cerevisiae deletion strains, locus YOR069W, strain VPS5, hits give low values 1.01 | S. cerevisiae deletion strains, locus YOR070C, strain gyp1, hits give low values 0.988 | S. cerevisiae deletion strains, locus YOR080W, strain dia2, hits give low values 0.983 | S. cerevisiae deletion strains, locus YOR083W, strain WHI5, hits give low values 0.983 | S. cerevisiae deletion strains, locus YOR106W, strain vam3, hits give low values 0.96 | S. cerevisiae deletion strains, locus YOR136W, strain idh2, hits give low values 1.04 | S. cerevisiae deletion strains, locus YOR144C, strain elg1, hits give low values 1.03 | S. cerevisiae deletion strains, locus YOR184W, strain ser1, hits give low values 0.98 | S. cerevisiae deletion strains, locus YOR231W, strain MKK1, hits give low values 0.99 | S. cerevisiae deletion strains, locus YOR265W, strain rbl2, hits give low values 0.989 | S. cerevisiae deletion strains, locus YOR270C, strain vph1, hits give low values 0.936 | S. cerevisiae deletion strains, locus YOR290C, strain snf2, hits give low values 0.967 | S. cerevisiae deletion strains, locus YOR316C, strain cot1, hits give low values 1.03 | S. cerevisiae deletion strains, locus YPL051W, strain arl3, hits give low values 1 | S. cerevisiae deletion strains, locus YPL055C, strain LGE1, hits give low values 1.07 | S. cerevisiae deletion strains, locus YPL078C, strain atp4, hits give low values 0.997 | S. cerevisiae deletion strains, locus YPL106C, strain sse1, hits give low values 1.05 | S. cerevisiae deletion strains, locus YPL240C, strain hsp82, hits give low values 0.978 | S. cerevisiae deletion strains, locus YPL241C, strain CIN2, hits give low values 1.03 | S. cerevisiae deletion strains, locus YPL256C, strain CLN2, hits give low values 1.06 | S. cerevisiae deletion strains, locus YPR119W, strain clb2, hits give low values 1.02 | S. cerevisiae deletion strains, locus YPR141C, strain kar3, hits give low values 1.04 | S. cerevisiae deletion strains, locus YPR163C, strain tif3, hits give low values 1.04 | S. cerevisiae deletion strains, locus YPR167C, strain met16, hits give low values 1.03 | S. cerevisiae deletion strains, strain wtn01, hits give low values 0.989 | S. cerevisiae strains, strain wild type, hits give low values 1.01
